Assay [1] can be described thus: NCI Yeast Anticancer Drug Screen. Data for the rad50 strain (AID 155).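 Also: 0% = growth of vehicle-only cultures of the same strain.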 The settings on record: S. cerevisiae rad50 strain growth inhibition; at 50.0 µM; hits give high values. Put shortly: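 Yeast carrying a defined DNA repair defect were exposed to test compounds, and growth was compared with vehicle-treated controls to give percent inhibition.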
Assay [2] is described as follows: NCI Yeast Anticancer Drug Screen. Data for the mec2-1 strain (AID 157). As to conditions: S. cerevisiae mec2-1 strain, at 50.0 µM, hits give high values. Put shortly: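 Cells of the genetically defined mec2-1 yeast strain are incubated with test compound. Inhibition of growth is calculated against vehicle-treated controls.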
Assay [3] can be described thus: NCI Yeast Anticancer Drug Screen. Data for the sgs1 mgt1 strain (AID 161).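 Also: 0% = growth of cultures given vehicle only.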 The settings on record: S. cerevisiae sgs1 mgt1 strain, at 50.0 µM, hits give high values. Put shortly:
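Read-out: growth inhibition vs vehicle controls. Cells: mutant yeast strain deficient in DNA damage repair.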

The nature of assay [4]: NCI Yeast Anticancer Drug Screen. Data for the cln2 rad14 strain (AID 165).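 Also: 0% = growth equal to vehicle treated cultures.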 The settings on record: S. cerevisiae cln2 rad14 strain, at 50.0 µM, hits give high values. An outline of the steps:
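The screen exposed genetically defined yeast (cln2 rad14) to test compounds and scored growth inhibition relative to vehicle-treated controls.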

The nature of assay [5]: NCI Yeast Anticancer Drug Screen. Data for the bub3 strain (AID 167). As to conditions: S. cerevisiae bub3 mutant strain, at 50.0 µM, hits give high values. Put shortly: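 Compounds were applied to a genetically altered yeast strain carrying a cell-cycle control defect. Growth inhibition was scored against vehicle-treated controls.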
Assay [6] can be described thus: NCI Yeast Anticancer Drug Screen. Data for the mlh1 rad18 strain (AID 175). The settings on record: S. cerevisiae mlh1 rad18 strain growth inhibition; at 50.0 µM; hits give high values. An outline of the steps:
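Compound-treated yeast growth, normalised to vehicle controls. Strain bears defined DNA repair mutations.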

About 79,000 compounds went through this panel and 15% of them were active in at least one assay; those are over-represented in the sample as a whole. A number with no mark means an inactive call. Active and inactive are the calls of the source. Rule as the data show it: active = growth inhibition above about 70%; inactive = the rest. Where a SMILES comes first, the peptide text is derived from it. The star is where a group is joined. Boc = CC(C)(C)OC(=O)*; OBn = c1ccc(CO*)cc1

With `CCCNS(=O)(=O)c1nc2ccccc2s1`, the growth inhibition is -26% in assay [1]; -15.2% in assay [2]; -5.6% in assay [3]; -22.1% in assay [4]; 2.65% in assay [5]; -20.8% in assay [6].

`C/C(=N\NC(N)=O)c1sc(-c2nc(C)c(/C(C)=N/NC(N)=O)s2)nc1C`: the growth inhibition in assay [1] is 32.8%; in assay [2], 22.8%; in assay [3], 20.9%; in assay [4] it was 43.3%; in assay [5], -16.1%; in assay [6], 27.5%.

Consider `O=C(CN1CCOCC1)CC(O)(C(F)(F)F)C(F)(F)F`, for which the growth inhibition was 0.35% in assay [1]; 2.05% in assay [2]; -1.65% in assay [3]; 7.1% in assay [4]; 1.85% in assay [5]; 72.7% (active) in assay [6].

As for `CN1CCN(C(=S)C(O)(c2ccccc2)c2ccccc2)CC1`, the growth inhibition in assay [1] was 1.75%; in assay [2], -1.85%; in assay [3] it was -2.35%; in assay [4], 1.45%; in assay [5] it was 16.1%; in assay [6], -8.6%.

In the case of `CCCC(=O)Nc1cc(C(=O)N2C[C@@H]3C[C@]34C2=CC(=O)c2[nH]cc(C)c24)n(COC)c1`, the growth inhibition in assay [1] is 26.5%; in assay [2], 10.5%; in assay [3] it was 30.6%; in assay [4], 10.1%; in assay [5], 8.9%; in assay [6], 47.4%.

As to `Cc1cccc(NC(=O)c2cccc([N+](=O)[O-])c2O)c1C`, the growth inhibition in assay [1] was 3.1%; in assay [2] it was 9.05%; in assay [3], 14.2%; in assay [4], 11.8%; in assay [5], -2.7%; in assay [6], -87%.

In the case of `NC(=O)C(=CNC(=S)Nc1ccc(S(=O)(=O)Nc2ccccn2)cc1)C(N)=O`, the growth inhibition in assay [1] was -31.8%; in assay [2], -8.3%; in assay [3], 22.3%; in assay [4], -4.1%; in assay [5] it was 11.3%; in assay [6], -26.8%.

Consider `CC(C)(CC1(C)NC(=O)NC1=O)OCc1ccccc1` (configuration not stated), for which the growth inhibition in assay [1] is -0.5%; in assay [2], -30.1%; in assay [3], -14.8%; in assay [4] it was -24.2%; in assay [5], -45.8%; in assay [6] it was 1.95%.

In the case of `CN1c2ccccc2Oc2ccc3ccccc3c21`, the growth inhibition was 13.8% in assay [1]; -24.6% in assay [2]; 0.95% in assay [3]; -4.3% in assay [4]; -8.2% in assay [5]; 12.8% in assay [6].

Turning to `O=C1c2ccccc2C(=O)N1CCc1ncc[nH]1`, the growth inhibition in assay [1] was 1.45%; in assay [2] it was 17%; in assay [3] it was 0.15%; in assay [4], -23.9%; in assay [5] it was 6.3%; in assay [6] it was 2.9%.

Consider `CCCC[n+]1cccc(C(=O)c2ccccc2)c1`, for which the growth inhibition was 15.7% in assay [1]; -6.6% in assay [2]; 0.7% in assay [3]; 2.75% in assay [4]; 2.35% in assay [5]; 8.85% in assay [6].

As for `O=c1[nH]c(Nc2ccccc2)nc2c1ncn2CC(O)CSCCO` (configuration not stated), the growth inhibition in assay [1] was 16.1%; in assay [2] it was 13.2%; in assay [3], 26.7%; in assay [4] it was 8.45%; in assay [5] it was 10.4%; in assay [6], -27.4%.

With `Cc1ccc(C2OC2C(=O)c2ccccc2)cc1` (configuration not stated), the growth inhibition was 0.05% in assay [1]; 0.25% in assay [2]; -19.5% in assay [3]; -48.5% in assay [4]; -36% in assay [5]; 5.85% in assay [6].

`CC(NC(=O)C(NC(=O)OC(C)(C)C)C(C)C)C(=O)N1CCCC1C(=O)NCC(=O)NC(C(=O)NCC(=O)OCc1ccccc1)C(C)C` (configuration not stated) (Boc-VAPGVG-OBn; configuration not given here): the growth inhibition in assay [1] was -30.1%; in assay [2] it was -33.4%; in assay [3], -20.9%; in assay [4], 6.85%; in assay [5] it was -18.9%; in assay [6] it was -48.4%.

For the compound `CCc1ccc(NC(=S)NC(=O)c2ccccc2OC)cc1`, the growth inhibition was 10.6% in assay [1]; 7.05% in assay [2]; 9.3% in assay [3]; 21.1% in assay [4]; 20.4% in assay [5]; 3.95% in assay [6].

Consider `CC(NC(=O)C(C)(C)C)c1ccc2c(c1)OCCO2` (configuration not stated), for which the growth inhibition was -4.45% in assay [1]; -11.3% in assay [2]; 6.6% in assay [3]; -3.7% in assay [4]; 4.3% in assay [5]; 2.85% in assay [6].

For the compound `Cc1ccccc1N1C(N)=C(C#N)C(C#N)(C#N)C1c1ccccc1` (configuration not stated), the growth inhibition in assay [1] is 8.8%; in assay [2] it was 22.2%; in assay [3] it was -14.6%; in assay [4], -10.6%; in assay [5], -12.4%; in assay [6], 87.8% (active).

As to `O=P(c1ccccc1)(c1ccccc1)c1ccccc1OCCCO`, the growth inhibition in assay [1] is 8.3%; in assay [2], 3.2%; in assay [3] it was 4.35%; in assay [4], 24.8%; in assay [5] it was 4.4%; in assay [6], 3.15%.

On to `O=[N+]([O-])c1cc([N+](=O)[O-])c(/C=C/c2ccccc2Cl)cc1/C=C/c1ccccc1Cl`, for which the growth inhibition in assay [1] is -10.2%; in assay [2] it was 13.4%; in assay [3] it was 15.8%; in assay [4], -19.6%; in assay [5] it was 0.05%; in assay [6] it was 0.5%.

Turning to `CC1OC(O[C@@H]2OC=C(C=O)[C@@]3(O)CC[C@H](C)[C@@H]23)C(O)C(O)C1O` (some centres not stated), the growth inhibition in assay [1] is 16.2%; in assay [2], -10.4%; in assay [3], 9.1%; in assay [4], 7.6%; in assay [5], -6.1%; in assay [6], -39.2%.

For `CCOC(=O)NC(=O)c1cn(CCCOC(=O)CCCCCCCCCCC(=O)OCCCn2cc(C(=O)NC(=O)OCC)c(=O)[nH]c2=O)c(=O)[nH]c1=O`, the growth inhibition in assay [1] was -28.5%; in assay [2] it was -24.2%; in assay [3], -12.4%; in assay [4], 18.6%; in assay [5] it was -0.95%; in assay [6], -18.9%.

Turning to `CCc1ccc2c(OC(C)=O)c3ccccc3c(OC(C)=O)c2c1`, the growth inhibition in assay [1] is 36.4%; in assay [2], 41.3%; in assay [3], 33.4%; in assay [4] it was 18.2%; in assay [5], 46%; in assay [6] it was 74.6% (active).

With `CCOC(=O)NN(C(=O)OCC)C(C(=O)c1ccccc1)N(NC(=O)OCC)C(=O)OCC`, the growth inhibition in assay [1] is 27.6%; in assay [2], 9.9%; in assay [3] it was 16.9%; in assay [4], 46.4%; in assay [5], 20.9%; in assay [6], 22.4%.

Consider `c1ccc(N2CCN(c3ccccc3)C2)cc1`, for which the growth inhibition in assay [1] is -33.8%; in assay [2], -13.3%; in assay [3], -12.8%; in assay [4], 8.65%; in assay [5] it was 9.1%; in assay [6], 11.5%.

In the case of `COc1ccc(/C(O)=C/c2nc3cccc([N+](=O)[O-])c3[nH]c2=O)cc1`, the growth inhibition was 20.2% in assay [1]; -14.8% in assay [2]; 2.3% in assay [3]; -14.1% in assay [4]; -35.4% in assay [5]; 17.7% in assay [6].

On to `O=C1c2ccccc2C(O)(c2ccccc2)c2ccccc21`, for which the growth inhibition in assay [1] was 13.4%; in assay [2] it was 20.6%; in assay [3] it was 13.8%; in assay [4] it was -21.6%; in assay [5], 13.4%; in assay [6] it was 0.35%.

Regarding `c1ccc2scnc2c1`, the growth inhibition is 21.2% in assay [1]; 7.25% in assay [2]; 13.7% in assay [3]; -24.5% in assay [4]; 29.2% in assay [5]; 37.2% in assay [6].

Turning to `CC(C)C(NC(=O)C1CCCN1)P(=O)(O)O` (configuration not stated), the growth inhibition in assay [1] is 10.1%; in assay [2] it was 1.7%; in assay [3] it was 4.55%; in assay [4], -10.8%; in assay [5] it was 5%; in assay [6] it was 5.9%.

Turning to `CCOC(=O)C1=C(Nc2ccccc2)OC/C1=N\NC(=O)Cc1ccccc1`, the growth inhibition was -6.75% in assay [1]; -23.7% in assay [2]; -1.6% in assay [3]; 0.85% in assay [4]; 10.2% in assay [5]; -19.1% in assay [6].

For `O/N=C\c1cc2ccccc2c[n+]1Cc1ccc2ccccc2c1Br`, the growth inhibition is 9.25% in assay [1]; 32.1% in assay [2]; 44.6% in assay [3]; 48% in assay [4]; 2.9% in assay [5]; 38.8% in assay [6].

For the compound `O=CC1=CCC2c3[nH]c4ccccc4c3CCN2C1` (configuration not stated), the growth inhibition in assay [1] was 24.9%; in assay [2], 20.5%; in assay [3] it was 25.7%; in assay [4], 27.2%; in assay [5], 28.2%; in assay [6], 19.8%.

As for `COC(=O)c1cn2ccc3ccccc3c2c1C(=O)OC`, the growth inhibition in assay [1] was -3.95%; in assay [2] it was 2.15%; in assay [3] it was 9%; in assay [4], -0.25%; in assay [5], -15.7%; in assay [6], 15.5%.

Regarding `Cn1cnc2c(Oc3ccc(Cl)cc3)ncnc21`, the growth inhibition was -7.35% in assay [1]; -14.5% in assay [2]; 5.25% in assay [3]; 8.85% in assay [4]; -22.7% in assay [5]; 5.5% in assay [6].

For the compound `CSc1c2c(c(C)c3c1[nH]c1ccccc13)C=NCC2`, the growth inhibition in assay [1] was 10.8%; in assay [2], 13.8%; in assay [3] it was 8.6%; in assay [4] it was -83.2%; in assay [5], 14%; in assay [6], 17.7%.

For the compound `N#CCc1c(-c2ccccc2)n(S(=O)(=O)c2ccccc2)c2ccccc12`, the growth inhibition was 4.45% in assay [1]; -2.55% in assay [2]; -20.6% in assay [3]; 8.45% in assay [4]; -9.9% in assay [5]; -5.3% in assay [6].

`COC(=O)c1c2c(cc3c1CCC3)CCC2`: the growth inhibition in assay [1] was -21.1%; in assay [2], -3.15%; in assay [3] it was -31.8%; in assay [4] it was 14.8%; in assay [5], 32.9%; in assay [6], -20.2%.

For `CCN(CC)c1nc(N(CC)CC)nc(N(CC)CC)n1`, the growth inhibition in assay [1] is -1%; in assay [2], 14.8%; in assay [3], 2.75%; in assay [4], -30.6%; in assay [5] it was 13.8%; in assay [6] it was 0.2%.
